A short description of experiment [1]: Nuclear factor erythroid 2-related factor 2/antioxidant responsive element (Nrf2/ARE) small molecule agonists: luciferase reporter gene qHTS assay in human keratinocytes (AID 1919969). Also: nearly all actives have a fitted effect of over 35% in size. Also: potency is read from the fitted curve at half-maximal effect. Background: Reporter assays use an easily measured gene product as a stand-in for the process of interest.
Experiment [2] addresses Gonadotropin-releasing hormone receptor (Homo sapiens) (UniProt P30968). Kind of experiment: Human gonadotropin-releasing hormone receptor (GnRHR) small molecule agonists, calcium flux assay in GnRHR-HEK293 cells (AID 1920063). Also: nearly all actives have a fitted effect of over 35% in size. In outline: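 Agonist mode: compounds at 15 concentrations, in triplicate, went onto calcium dye-loaded GnRHR-HEK293 cells. Intracellular calcium was then followed as 480/540 nm fluorescence at 1 s intervals over 3 min.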
On the technique in general: Calcium assays in cells follow changes in intracellular calcium, usually with a dye or a luminescent sensor.

The target in experiment [3] is KiSS-1 receptor (Homo sapiens) (UniProt Q969F8). Kind of experiment: Human kisspeptin (KISS1R) small molecule agonists, calcium flux assay in KISS1R-HEK293 cells (AID 1920064; active = well fitted activation curve with a large enough effect in the repeat runs). In outline: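 Agonist mode: intracellular calcium rise tracked at 1 s intervals over 3 min (480/540 nm) immediately after compound addition to dye-loaded KISS1R-HEK293 stable cells. Each compound tested at 15 concentrations in triplicate.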
Chain of KiSS-1 receptor (Homo sapiens) (Q969F8 whole entry, looked up): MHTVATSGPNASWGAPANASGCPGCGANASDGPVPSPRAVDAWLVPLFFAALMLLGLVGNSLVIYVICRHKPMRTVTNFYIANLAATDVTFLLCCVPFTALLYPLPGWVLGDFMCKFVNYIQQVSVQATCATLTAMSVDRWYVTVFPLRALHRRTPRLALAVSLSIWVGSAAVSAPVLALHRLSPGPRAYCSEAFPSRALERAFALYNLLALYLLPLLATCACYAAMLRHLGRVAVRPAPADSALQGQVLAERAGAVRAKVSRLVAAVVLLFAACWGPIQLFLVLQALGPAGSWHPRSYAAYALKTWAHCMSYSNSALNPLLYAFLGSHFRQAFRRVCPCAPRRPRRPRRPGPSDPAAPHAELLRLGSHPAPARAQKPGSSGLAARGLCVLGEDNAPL

Experiment [4] in a line: G protein-coupled receptor (GPCR) small molecule agonists, calcium flux assay: HEK293 wild type cell line counter screen (AID 1920065). In outline: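 Calcium flux counter screen: compound added in agonist mode at 15 concentrations in triplicate to dye-loaded parental HEK293 cells. Fluorescence (480/540) read kinetically for 3 min; ATP served as positive control.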
Experiment [5] can be described thus: p53 small molecule agonists, cell-based qHTS assay with human liver microsomes (AID 1963577). In outline: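 Cells carrying a p53-responsive bla reporter were rested 5 h (37 C, 5% CO2) before compound transfer. Human liver microsomes plus NADPH, 0.5 mg/mL final apiece, supplied metabolism during the 16 h 37 C exposure.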
Background: qHTS replaces the single test concentration by a dilution series.

A short description of experiment [6]: p53 small molecule agonists, cell-based qHTS assay with rat liver microsomes (AID 1963578). In outline: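 Fluorescence from a beta-lactamase reporter under a p53 response element was measured after cells had been incubated 16 h at 37 C with test compound and rat liver microsomes plus NADPH (0.5 mg/mL final each).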
A short description of experiment [7]: p53 small molecule agonists, cell-based qHTS assay with rat liver microsomes: qHTS cell viability counter screen (AID 1963580). Also: nearly all actives have a fitted effect of over 45% in size. In outline: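 Counter screen for cytotoxicity under metabolic activation: rat liver microsomes and NADPH, 0.5 mg/mL final each, added with compounds to p53RE-bla HCT-116 cells; 16 h at 37 C, then ATP luminescence read.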
A short description of experiment [8]: p53 small molecule agonists, cell-based qHTS assay: qHTS cell viability counter screen (AID 1963581). Also: nearly all actives have a fitted effect of over 45% in size. In outline:
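Counter screen read by CellTiter-Glo luminescence (ATP content, 30 min at room temperature), run in the same wells as the beta-lactamase reporter read. HCT-116 p53RE-bla cells saw compounds for 16 h at 37 C.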

Experiment [9] can be described thus: p53 small molecule agonists, cell-based qHTS assay (AID 1963582; active = well fitted activation curve with a large enough effect in the signal ratio in the repeat runs, not every such curve was filed as active; the % refers to the signal ratio). In outline:
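Read-out is beta-lactamase FRET fluorescence after 2 h at room temperature with LiveBLAzer B/G substrate. p53 response element-bla cells were treated 16 h at 37 C with compounds in DMSO, added 5 h after seeding.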

Experiment [10] addresses 5-hydroxytryptamine receptor 2A (Homo sapiens) (UniProt P28223). The experiment can be described thus: 5-hydroxytryptamine receptor 2A (HTR2A) small molecule agonists, cell-based qHTS assay (AID 1963587). Also: nearly all actives have a fitted effect of over 30% in size. In outline:
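HTR2A-CHO cells, plated 18 h at 37 C/5% CO2, dye-loaded 1 h at 37 C; compounds in DMSO added by pin tool (agonist mode). Intracellular calcium flux read as kinetic fluorescence on FDSS over 2 min at 1 s intervals.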

Experiment [11] addresses Muscarinic acetylcholine receptor M1 (Homo sapiens) (UniProt P11229). The experiment can be described thus: Cholinergic receptor muscarinic 1 (CHRM1) small molecule antagonists, cell-based qHTS assay (AID 1963588). Also: nearly all actives have a fitted effect of over 40% in size. Also: potency is read from the fitted curve at half-maximal effect. In outline: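 Compounds were tested at 15 concentrations in three independent runs. Dye-loaded CHRM1-CHO cells were exposed 5 min at room temperature before stimulation by acetylcholine added at 50nM. Intracellular calcium was read kinetically on FDSS for 3 min.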

For experiment [12] the target is unchanged. Kind of experiment: Cholinergic receptor muscarinic 1 (CHRM1) small molecule agonists, cell-based qHTS assay (AID 1963589). Also: nearly all actives have a fitted effect of over 35% in size. In outline: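 Agonist-mode calcium-flux screen: compounds at 15 concentrations, three independent runs, were pin-transferred onto dye-loaded human CHRM1-CHO cells. Fluorescence was then recorded kinetically every second over minutes.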

Experiment [13] is described as follows: cAMP Responsive Elements (CRE) small molecule agonists, cell-based qHTS assay (AID 1963590). In outline: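 Agonist mode: compound added to CRE-bla HEK 293T cells (2,000/well, 18 h after plating) for 3 h at 37 C/5% CO2. Reporter activity detected via FRET beta-lactamase substrate, 2 h room-temperature loading.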
Experiment [14] can be described thus: cAMP Responsive Elements (CRE) small molecule antagonists, cell-based qHTS assay (AID 1963591; active = well fitted inhibition curve with a large enough effect in the signal ratio in the repeat runs, not every such curve was filed as active; the % refers to the signal ratio). In outline:
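Antagonist mode: compounds are added alongside the adenylyl cyclase activator NKH477 (0.25 uM final) to CRE-bla HEK293T cells for 3 h. LiveBLAzer FRET substrate, 2 h at room temperature, reports bla expression.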

The target of experiment [15] is Beta-2 adrenergic receptor (Homo sapiens) (UniProt P07550). Kind of experiment: Adrenergic beta2 receptor (ADRB2) small molecule antagonists, cell-based qHTS assay (AID 1963592). Also: series mostly up to about 92 µM; nearly all actives have a fitted effect of over 50% in size. In outline: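 Assay format: CHO-ADRB2 cells, 18-20hr seeding at 37C/5% CO2, then compound plus 1nM isoproterenol agonist mix for 0.5hr RT. Homogeneous time-resolved fluorescence cAMP detection after 1hr, expressed as 665/615 nm ratio.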
Chain of Beta-2 adrenergic receptor (Homo sapiens) (P07550 whole entry, looked up): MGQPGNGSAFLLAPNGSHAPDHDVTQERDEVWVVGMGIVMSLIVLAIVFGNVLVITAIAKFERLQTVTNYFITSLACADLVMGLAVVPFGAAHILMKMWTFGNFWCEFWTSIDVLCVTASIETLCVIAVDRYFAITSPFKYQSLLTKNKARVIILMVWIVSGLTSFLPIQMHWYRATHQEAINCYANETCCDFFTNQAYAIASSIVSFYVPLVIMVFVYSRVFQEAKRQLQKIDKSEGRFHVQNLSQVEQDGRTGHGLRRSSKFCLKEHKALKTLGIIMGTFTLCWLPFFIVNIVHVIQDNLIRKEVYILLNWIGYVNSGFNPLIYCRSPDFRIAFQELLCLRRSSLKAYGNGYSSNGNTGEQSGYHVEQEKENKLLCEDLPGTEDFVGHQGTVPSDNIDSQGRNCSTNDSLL

The target is the same in experiment [16]. Kind of experiment: Adrenergic beta2 receptor (ADRB2) small molecule agonists, cell-based qHTS assay (AID 1963593).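 Also: CHO cells stably overexpressing human ADRB2.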 In outline:
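CHO cells stably over-expressing ADRB2 were plated overnight at 37C, then dosed with compounds plus a stimulation mix containing 100uM IBMX and 25uM Ro-20-1724 for 0.5hr at room temperature. cAMP was measured by HTRF competition, 1hr.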

Experiment [17] has as its target D(2) dopamine receptor (Homo sapiens) (UniProt P14416). Kind of experiment: Dopamine D2 receptor (DRD2) small molecule agonists, cell-based qHTS assay (AID 1963594). Also: nearly all actives have a fitted effect of over 35% in size. In outline: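 HEK293 cells stably expressing DRD2 were cultured 24 h at 37 C, then given Ro20-1724 (0.1 mM final) and compounds for 10 min at room temperature. NKH477 (200nM) was then added for 30 min. cAMP was read by HTRF.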

Experiment [18] has the same target. Kind of experiment: Dopamine D2 receptor (DRD2) small molecule antagonists, cell-based qHTS assay (AID 1963595; active = well fitted inhibition curve with a large enough effect in the signal ratio in the repeat runs, with a control signal flat; the % refers to the signal ratio). In outline:
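Readout: HTRF cAMP, cAMP-d2 competing with cellular cAMP for anti-cAMP cryptate, read after 1 h. Cells: DRD2-HEK293. Conditions: 0.1 mM Ro20-1724, 12 nM quinpirole, 200 nM NKH477, 30 min RT.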

Experiment [19] in a line: p53 small molecule agonists, cell-based qHTS assay with human liver microsomes: qHTS cell viability counter screen (AID 1963579). Also: nearly all actives have a fitted effect of over 45% in size. In outline: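 Seed p53RE-bla cells at 4,000 per well; incubate 5 h at 37 C; add compound, human liver microsomes and NADPH; incubate 16 h at 37 C; add CellTiter-Glo; after 30 min at room temperature, read luminescence.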
Experiment [20] deals with 5-hydroxytryptamine receptor 2A (Homo sapiens) (UniProt P28223). The experiment can be described thus: 5-hydroxytryptamine receptor 2A (HTR2A) small molecule antagonists, cell-based qHTS assay (AID 1963586). Also: nearly all actives have a fitted effect of over 45% in size. In outline: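 CHO cells stably expressing human HTR2A were plated for 18 h at 37 C, then loaded with calcium dye for 1 h. Compounds were preincubated 5 min at room temperature before DOI (4 nM solution) was added. Kinetic fluorescence was read for 3 min.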
Chain of 5-hydroxytryptamine receptor 2A (Homo sapiens) (P28223 whole entry, looked up): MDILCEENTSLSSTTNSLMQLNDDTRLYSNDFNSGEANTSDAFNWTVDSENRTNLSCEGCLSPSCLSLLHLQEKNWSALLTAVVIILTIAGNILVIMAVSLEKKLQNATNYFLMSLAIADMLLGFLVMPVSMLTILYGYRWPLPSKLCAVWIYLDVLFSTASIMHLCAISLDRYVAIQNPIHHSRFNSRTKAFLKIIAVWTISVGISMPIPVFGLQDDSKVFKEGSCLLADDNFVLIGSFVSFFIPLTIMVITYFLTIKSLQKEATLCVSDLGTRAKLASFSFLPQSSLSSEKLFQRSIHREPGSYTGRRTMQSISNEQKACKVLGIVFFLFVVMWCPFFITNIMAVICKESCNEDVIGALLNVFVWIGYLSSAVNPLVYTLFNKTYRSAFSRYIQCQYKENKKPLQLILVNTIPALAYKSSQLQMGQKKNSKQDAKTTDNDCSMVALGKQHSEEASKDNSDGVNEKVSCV

Structures are written as SMILES. “And” between values parts separate entries of the source, which are not always exact repeats. Equal entries are not always repeated. Records with an inconclusive call do not appear. The source made the active and inactive calls. Unless noted, calls follow the shape of the full dose curve.

Chain of Muscarinic acetylcholine receptor M1 (Homo sapiens) (P11229 whole entry, looked up): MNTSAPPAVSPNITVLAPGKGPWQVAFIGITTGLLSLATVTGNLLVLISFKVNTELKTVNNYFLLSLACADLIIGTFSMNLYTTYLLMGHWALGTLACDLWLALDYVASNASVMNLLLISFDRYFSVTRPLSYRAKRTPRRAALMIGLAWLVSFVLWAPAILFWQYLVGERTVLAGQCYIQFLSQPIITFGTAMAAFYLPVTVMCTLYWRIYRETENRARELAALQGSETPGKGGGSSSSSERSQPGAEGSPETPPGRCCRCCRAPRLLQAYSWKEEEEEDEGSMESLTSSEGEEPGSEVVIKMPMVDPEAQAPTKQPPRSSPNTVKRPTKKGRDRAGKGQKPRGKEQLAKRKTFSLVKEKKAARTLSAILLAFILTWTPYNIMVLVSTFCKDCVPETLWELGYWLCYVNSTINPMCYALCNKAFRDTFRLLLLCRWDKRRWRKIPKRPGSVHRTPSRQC
Chain of Gonadotropin-releasing hormone receptor (Homo sapiens) (P30968 whole entry, looked up): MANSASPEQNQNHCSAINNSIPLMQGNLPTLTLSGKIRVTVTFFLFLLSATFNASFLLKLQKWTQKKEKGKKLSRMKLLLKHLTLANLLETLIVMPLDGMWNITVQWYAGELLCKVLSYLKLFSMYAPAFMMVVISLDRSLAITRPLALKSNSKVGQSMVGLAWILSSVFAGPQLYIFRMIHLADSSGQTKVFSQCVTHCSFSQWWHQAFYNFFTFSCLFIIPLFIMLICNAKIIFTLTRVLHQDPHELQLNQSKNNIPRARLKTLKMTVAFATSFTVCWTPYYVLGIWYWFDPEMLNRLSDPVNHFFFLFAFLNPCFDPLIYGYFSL
Chain of D(2) dopamine receptor (Homo sapiens) (P14416 whole entry, looked up): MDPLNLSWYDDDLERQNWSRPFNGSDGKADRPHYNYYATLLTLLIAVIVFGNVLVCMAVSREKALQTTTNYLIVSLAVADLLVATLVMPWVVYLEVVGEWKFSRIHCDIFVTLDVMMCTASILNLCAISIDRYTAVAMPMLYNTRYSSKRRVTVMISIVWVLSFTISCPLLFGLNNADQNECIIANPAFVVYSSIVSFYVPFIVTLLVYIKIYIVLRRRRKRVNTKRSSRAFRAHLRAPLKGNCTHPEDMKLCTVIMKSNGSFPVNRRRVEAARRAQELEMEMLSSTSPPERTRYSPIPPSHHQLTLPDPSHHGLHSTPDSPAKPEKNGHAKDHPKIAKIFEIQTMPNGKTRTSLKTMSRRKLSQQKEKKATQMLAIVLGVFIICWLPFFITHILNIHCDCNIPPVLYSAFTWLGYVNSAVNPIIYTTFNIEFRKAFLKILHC

Regarding `C=C1CC[C@@]2(O)[C@H]3Cc4ccc(O)c5c4[C@@]2(CCN3CC2CC2)[C@H]1O5`, the Potency entry in experiment [1], in experiment [2], in [3], in [4], in experiment [5] and in [6] was “inactive” throughout. Besides, the Potency result in experiment [7], in [8], in experiment [9], in experiment [10], in experiment [11] and in experiment [12] was “inactive” in each case. Besides, the Potency entry in [13], in [14], in [15], in [16], in [17] and in experiment [18] was “inactive” throughout.
Turning to `COC(C)(C)C`, the Potency result in experiment [1], in [2], in experiment [3], in experiment [4], in [5] and in experiment [6] was “inactive” in each case. Also, the Potency entry in experiment [19], in [7], in experiment [8], in [9], in [10] and in experiment [11] was “inactive” in each case. Further, the Potency result in experiment [12], in experiment [13], in experiment [15], in experiment [16], in experiment [17] and in [18] was “inactive” each time.
Take `O=C(O)C(F)(F)C(F)(F)C(F)(F)C(F)(F)C(F)(F)C(F)(F)C(F)(F)F`: the Potency result in [1], in experiment [2], in [3], in experiment [4], in experiment [5] and in experiment [6] was “inactive” throughout. The Potency result in experiment [19], in experiment [8], in experiment [9], in experiment [20], in experiment [10] and in experiment [11] was “inactive” each time. In addition, the Potency entry in experiment [12], in [13], in [15], in experiment [16], in experiment [17] and in experiment [18] was “inactive” in each case.
Consider `O=c1oc2ccccc2c(O)c1C(CC(O)c1ccc(-c2ccc(Br)cc2)cc1)c1ccccc1` (configuration not stated), for which the Potency entry in experiment [1], in experiment [2], in experiment [3], in experiment [4], in experiment [5] and in [6] was “inactive” each time. For the same compound, the Potency entry in experiment [19], in experiment [20], in experiment [10], in [12], in experiment [15] and in [16] was “inactive” in each case. The Potency entry in experiment [17] and in experiment [18] was “inactive” throughout. For the same compound, the Potency in [11] is 25.1 µM (active).
In the case of `C=CC1CC=CCC1` (configuration not stated), the Potency entry in experiment [1], in [2], in experiment [3], in experiment [4], in experiment [5] and in experiment [6] was “inactive” each time. In addition, the Potency result in experiment [7], in experiment [8], in experiment [9], in experiment [20], in [10] and in experiment [11] was “inactive” throughout. Further, the Potency entry in [12], in experiment [14], in [15], in [16], in experiment [17] and in experiment [18] was “inactive” each time.
As to `Cc1ccc(N)cc1N`, the Potency in experiment [1] is 26.6 µM (active) and 30.6 µM (active). Besides, the Potency result in experiment [2], in experiment [3], in experiment [4], in experiment [5], in experiment [6] and in [19] was “inactive” throughout. In addition, the Potency result in experiment [7], in experiment [8], in experiment [9], in experiment [20], in experiment [10] and in experiment [11] was “inactive” each time. Besides, the Potency result in experiment [12], in experiment [13], in experiment [14], in experiment [17] and in experiment [18] was “inactive” throughout.
Regarding `CC(C)c1ccc(O)cc1`, the Potency entry in experiment [1], in experiment [2], in [3], in experiment [4], in experiment [5] and in [19] was “inactive” each time. Also, the Potency entry in [7], in experiment [8], in experiment [20], in experiment [10], in experiment [11] and in experiment [13] was “inactive” each time. Also, the Potency result in [14], in [15], in [16], in [17] and in experiment [18] was “inactive” in each case.
